The list is a sample of the results.
aSyn 5UTR act: Activators via SNCA 5'UTR binding, MLPCN; AID 1814, 2009; alpha-synuclein 5'UTR reporter, activators screen; hit rate 7.1% among 300,000; activity score, % (tested at 7.5 µM), hits read low; in the data active = activity score below about -60%
Active calls of the source: *.

SMILES	aSyn 5UTR act
c1ccc(-c2csc(Nc3ncccn3)n2)cc1	-66*
N#CCc1nc(CSc2nc3ccccc3s2)cs1	-116*
CC(=O)N1CCN(c2ccc(NC(=O)c3ccccc3)cc2)CC1	-106*
O=C(Cc1cccs1)Nc1nnc(-c2ccc(F)cc2)s1	-76*
CC(=O)Oc1ccccc1-c1nc(C)nc(N(C)C(C)=O)n1	-70*
CN(C)c1cccc(C(=O)Nc2cccc(F)c2)c1	-175*
N#Cc1nc(-c2cccc3ccccc23)oc1N1CCCCC1	-155*
O=C(O)c1ccc2oc(SCC(=O)N3CCCCC3)nc2c1	-88*
CCOc1ccc(NC(=O)Cn2ncc3ccccc32)cc1	-129*
CC(C)C[C@@H](CSc1ccccc1)N1CCN(CC(C)C)CCC1=O	-175*
Cc1ccnc(NC(=O)CCC(=O)c2cccs2)c1	84
N=c1oc2ccccc2cc1C(=O)Nc1cccc(F)c1	-122*
Oc1c(Br)cc(C2N=C(c3ccccc3)NO2)cc1Br (stereo unspecified)	-65*
CSc1ncc(C(=O)Nc2ccc(C(C)=O)cc2)c(C)n1	-87*
CCN(CC)c1nc(C#N)cc(-c2ccc(OC)cc2)n1	-69*
COc1ccc(C(=O)/C(=C\c2ccco2)N2C=CC=CC2=C(C#N)C#N)cc1	77
O=C(Nc1ccc(N2CCCCC2)c(Cl)c1)c1cccnc1	-313*
CC(=O)c1sc(-c2ccc(F)cc2F)nc1C	-75*
COc1ccc2c(c1)CC/C2=N\OC(=O)c1ccccc1C	-136*
O=C(O)c1ccccc1-c1ccccc1C(=O)Nc1ccc(-c2nc3cc(Cl)ccc3o2)cc1	-77*
Cc1cc(C(=O)CSc2nncn2C)c(C)n1-c1ccccc1	-67*
O=C(NCCc1ccccc1)C(=O)NC1CCCCC1	-105*
O=C(N/N=C/c1cccc(OCc2ccccc2)c1)c1cccs1	-72*
O=c1c2ccccc2nc2ccc(N3CCOCC3)nn12	-85*
O=[N+]([O-])c1ccc(-[n+]2ccc3ccccc3c2)c([N+](=O)[O-])c1	-105*
SMILES	aSyn 5UTR act
O=C(NCCSc1ccccc1)c1ccc(CN2CCOCC2)cc1	-126*
COCC(=O)Nc1nc(-c2ccccc2)ns1	-78*
O=C1C2C(C(=O)N1/N=C/c1cccc([N+](=O)[O-])c1)C1C=CC2C12CC2 (stereo unspecified)	-153*
COc1ccc(C(=O)Nc2ccccc2C(=O)Nc2ccccn2)cc1	-104*
Cc1ccc(-c2nc(N/N=C/c3cccc([N+](=O)[O-])c3)c3ccccc3n2)cc1	-153*
COc1ccc(NC(=O)c2ccccc2NC(=O)CSc2ccc(Cl)cc2)cc1	-67*
Cc1ccc(OCC(=O)c2cc(C)n(C3CC3)c2C)c([N+](=O)[O-])n1	-94*
O=C(c1cc2ccccc2oc1=O)N(Cc1ccc(F)cc1)C1CCS(=O)(=O)C1 (stereo unspecified)	-121*
Cc1ccc2oc(-c3ccccc3)nc2c1	-188*
N/C(=N\OC(=O)c1cccc(C(F)(F)F)c1)c1cnccn1	-81*
CSc1cccc(NCc2ccc([N+](=O)[O-])cc2)c1	-63*
O=C(NCCc1ccccc1)c1ccc(Cl)c(S(=O)(=O)N2CCCC2)c1	-67*
CCOc1ccc(C(=O)CCCC(=O)c2ccc(OCC)cc2)cc1	-82*
O=C(NC(=S)Nc1ccc(Br)cc1)C1CCC1	-95*
O=C(Nc1ccccc1)Nc1nnc(-c2ccccc2)o1	-63*
O=C(Nc1ccc(N2CCCCCC2)cc1)c1ccccc1Cl	-252*
Cc1ccc(-c2cnc(-c3ccncc3)o2)cc1	-157*
Cc1ccc(NC(=S)Nc2ccc(Br)cc2)cc1	-86*
CNc1sc(C(=O)c2ccccc2F)c(N)c1-c1nc2ccccc2s1	-84*
Fc1ccc(-c2nnc(SCc3cccnc3)o2)cc1	-76*
COc1ccc(CCn2c(=N)c(C(=O)N3CCN(C)CC3)cc3c(=O)n4ccccc4nc32)cc1	-65*
COc1ccc(/C=C2\SC(=O)N(CCNC(=O)C3CCN(S(=O)(=O)c4cccs4)CC3)C2=O)cc1	-113*
Cc1ccc(C(=O)O/N=C(\N)c2ccccn2)cc1	65
COc1ccc(C(=O)N/N=C(/C)c2ccc(N3CCCCC3)cc2)cc1	-68*
COc1ccc(C2=Nc3ccccc3OC2)cc1	-189*
SMILES	aSyn 5UTR act
CCn1c(SCC(=O)c2cc(C)n(CC3CCCO3)c2C)nc2ccccc21 (stereo unspecified)	-119*
COc1ccc(-c2nn(-c3ccccc3)cc2C#N)cc1	-126*
Cc1ccc(C)c(NC(=S)NNC(=O)c2csc(C)c2C)c1	-92*
O=C(Nc1ccc(N2CCCCC2)cc1)c1cccnc1Cl	-128*
O=C(/C=C/c1ccccc1)Nc1ccc(CN2CCOCC2)cc1	-88*
Nc1nonc1-c1noc(COc2ccccc2Cl)n1	-162*
Cc1ccc(CSc2ncnc3c2cnn3-c2ccc(C)cc2)cc1	-93*
CCS(=O)(=O)c1ncc(Cl)c(C(=O)Nc2ccc(S(=O)(=O)N3CCC(C)CC3)cc2)n1	65
CCN(CCn1cccn1)C(=O)CCc1nnc(C2(c3ccc(Cl)cc3)CCC2)o1	-86*
COc1ccccc1/C=C/C=N/Nc1cccc(C(=O)O)c1	-119*

From PubChem
